Measured values: PubChem BioAssay AID1159580 (chemical genetic matrix, 2015)
“And” between values parts separate entries of the source, which are not always exact repeats. Equal values may be shown once. The campaign covered roughly 5,500 compounds. About 2,000 (36%) were called active. Roughly 18% stayed inconclusive and do not appear here. Cut-off read from the data, not from the text of the source: active = normalized growth mostly below about 0.91 (no sharp cut-off); inconclusive = no clear call, values can overlap the other calls; inactive = mostly above about 0.92. The list shows a part of the results.

Experiment: chemical genetic growth profiling, strain panel (AID 1159580);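 note: tested at 20 µM; growth read once vehicle control cultures reached saturation at 30 °C; 1 = growth at the plate median or of vehicle wells; lower values mean less growth of the strain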
Conditions: growth OD

Measured: normalized growth

CNC1(C)C2CCC(C2)C1(C)C (stereo unspecified)
inactive: S. cerevisiae deletion strains, locus YJR075W, strain HOC1, active compounds read low 1 and 1.01 | S. cerevisiae deletion strains, locus YKL009W, strain mrt4, active compounds read low 1.03 | S. cerevisiae deletion strains, locus YKL068W, active compounds read low 0.989 | S. cerevisiae deletion strains, locus YKL085W, strain MDH1 (second series), active compounds read low 1.02 | S. cerevisiae deletion strains, locus YKL085W, strain MDH1, active compounds read low 1.02 | S. cerevisiae deletion strains, locus YKL160W, strain elf1, active compounds read low 0.97 | S. cerevisiae deletion strains, locus YKL190W, strain CNB1, active compounds read low 0.977 | S. cerevisiae deletion strains, locus YKR001C, strain vps1, active compounds read low 0.997 | S. cerevisiae deletion strains, locus YKR026C, strain gcn3, active compounds read low 1 | S. cerevisiae deletion strains, locus YKR091W, strain srl3, active compounds read low 1 | S. cerevisiae deletion strains, locus YLL001W, strain dnm1, active compounds read low 0.948 | S. cerevisiae deletion strains, locus YLL026W, active compounds read low 0.996 | S. cerevisiae deletion strains, locus YLL041C, strain sdh2, active compounds read low 0.988 | S. cerevisiae deletion strains, locus YLR027C, strain aat2, active compounds read low 0.996 | S. cerevisiae deletion strains, locus YLR039C, strain RIC1, active compounds read low 0.959 | S. cerevisiae deletion strains, locus YLR058C, strain SHM2, active compounds read low 0.979 | S. cerevisiae deletion strains, locus YLR102C, strain apc9, active compounds read low 0.981 | S. cerevisiae deletion strains, locus YLR113W, strain HOG1, active compounds read low 0.934 | S. cerevisiae deletion strains, locus YLR221C, strain rsa3, active compounds read low 0.976 | S. cerevisiae deletion strains, locus YLR258W, strain gsy2, active compounds read low 1.02 | S. cerevisiae deletion strains, locus YLR262C, strain YPT6 (second series), active compounds read low 1 | S. cerevisiae deletion strains, locus YLR262C, strain YPT6, active compounds read low 0.934 | S. cerevisiae deletion strains, locus YLR268W, strain sec22, active compounds read low 0.965 | S. cerevisiae deletion strains, locus YLR320W, strain mms22, active compounds read low 0.982 | S. cerevisiae deletion strains, locus YLR330W, strain CHS5, active compounds read low 0.987 | S. cerevisiae deletion strains, locus YLR342W, strain FKS1 (second series), active compounds read low 1.08 | S. cerevisiae deletion strains, locus YLR342W, strain FKS1, active compounds read low 0.99 | S. cerevisiae deletion strains, locus YLR357W, strain rsc2, active compounds read low 0.987 | S. cerevisiae deletion strains, locus YLR370C, strain arc18, active compounds read low 0.989 | S. cerevisiae deletion strains, locus YLR371W, strain rom2, active compounds read low 1.01 | S. cerevisiae deletion strains, locus YLR384C, strain iki3, active compounds read low 1 | S. cerevisiae deletion strains, locus YLR418C, strain cdc73, active compounds read low 0.909 | S. cerevisiae deletion strains, locus YML016C, strain PPZ1, active compounds read low 0.993 | S. cerevisiae deletion strains, locus YML032C, strain rad52, active compounds read low 1.03 | S. cerevisiae deletion strains, locus YML120C, strain ndi1, active compounds read low 0.979 | S. cerevisiae deletion strains, locus YML124C, strain tub3, active compounds read low 0.995 | S. cerevisiae deletion strains, locus YMR058W, strain fet3, active compounds read low 0.995 | S. cerevisiae deletion strains, locus YMR078C, strain ctf18, active compounds read low 0.999 | S. cerevisiae deletion strains, locus YMR125W, strain sto1, active compounds read low 0.987 | S. cerevisiae deletion strains, locus YMR129W, active compounds read low 0.998 | S. cerevisiae deletion strains, locus YMR205C, strain PFK2, active compounds read low 0.983 | S. cerevisiae deletion strains, locus YMR223W, strain ubp8, active compounds read low 1.04 | S. cerevisiae deletion strains, locus YMR231W, strain pep5, active compounds read low 0.998 | S. cerevisiae deletion strains, locus YMR263W, strain SAP30, active compounds read low 0.966 and 1 | S. cerevisiae deletion strains, locus YMR307W, strain GAS1, active compounds read low 1.06 | S. cerevisiae deletion strains, locus YNL067W, strain RPL9B, active compounds read low 0.976 | S. cerevisiae deletion strains, locus YNL071W, strain lat1, active compounds read low 0.993 | S. cerevisiae deletion strains, locus YNL128W, strain TEP1, active compounds read low 0.946 and 1.02 | S. cerevisiae deletion strains, locus YNL153C, strain GIM3, active compounds read low 0.962 | S. cerevisiae deletion strains, locus YNL175C, strain NOP13, active compounds read low 0.998 | S. cerevisiae deletion strains, locus YNL183C, strain NPR1, active compounds read low 0.971 | S. cerevisiae deletion strains, locus YNL197C, strain WHI3, active compounds read low 1.02 | S. cerevisiae deletion strains, locus YNL209W, strain ssb2, active compounds read low 0.992 | S. cerevisiae deletion strains, locus YNL224C, strain SQS1, active compounds read low 1.01 | S. cerevisiae deletion strains, locus YNL233W, strain BNI4, active compounds read low 0.98 | S. cerevisiae deletion strains, locus YNL248C, strain rpa49, active compounds read low 0.982 | S. cerevisiae deletion strains, locus YNL250W, strain rad50, active compounds read low 0.995 | S. cerevisiae deletion strains, locus YNL271C, strain bni1, active compounds read low 0.996 | S. cerevisiae deletion strains, locus YNL298W, strain CLA4, active compounds read low 0.99 | S. cerevisiae deletion strains, locus YNL307C, strain MCK1, active compounds read low 0.999 | S. cerevisiae deletion strains, locus YNL322C, strain KRE1 (second series), active compounds read low 1 | S. cerevisiae deletion strains, locus YNL322C, strain KRE1, active compounds read low 0.978 | S. cerevisiae deletion strains, locus YNR049C, strain mso1, active compounds read low 0.996 | S. cerevisiae deletion strains, locus YNR052C, strain pop2, active compounds read low 0.992 | S. cerevisiae deletion strains, locus YOL006C, strain TOP1, active compounds read low 0.951 | S. cerevisiae deletion strains, locus YOL012C, strain htz1 0.652 | S. cerevisiae deletion strains, locus YOL147C, strain pex11, active compounds read low 0.996 | S. cerevisiae deletion strains, locus YOR001W, strain rrp6, active compounds read low 0.964 | S. cerevisiae deletion strains, locus YOR061W, strain CKA2, active compounds read low 0.958 | S. cerevisiae deletion strains, locus YOR069W, strain VPS5, active compounds read low 0.993 | S. cerevisiae deletion strains, locus YOR070C, strain gyp1, active compounds read low 0.997 | S. cerevisiae deletion strains, locus YOR080W, strain dia2, active compounds read low 0.999 | S. cerevisiae deletion strains, locus YOR083W, strain WHI5 (second series), active compounds read low 1.01 | S. cerevisiae deletion strains, locus YOR083W, strain WHI5, active compounds read low 0.978 | S. cerevisiae deletion strains, locus YOR106W, strain vam3, active compounds read low 0.987 | S. cerevisiae deletion strains, locus YOR136W, strain idh2, active compounds read low 1.01 | S. cerevisiae deletion strains, locus YOR144C, strain elg1, active compounds read low 0.99 | S. cerevisiae deletion strains, locus YOR184W, strain ser1, active compounds read low 1.05 | S. cerevisiae deletion strains, locus YOR265W, strain rbl2, active compounds read low 0.989 | S. cerevisiae deletion strains, locus YOR270C, strain vph1, active compounds read low 0.991 | S. cerevisiae deletion strains, locus YOR290C, strain snf2, active compounds read low 0.958 | S. cerevisiae deletion strains, locus YOR316C, strain cot1, active compounds read low 0.985 | S. cerevisiae deletion strains, locus YPL051W, strain arl3, active compounds read low 0.999 | S. cerevisiae deletion strains, locus YPL055C, strain LGE1, active compounds read low 0.935 | S. cerevisiae deletion strains, locus YPL078C, strain atp4, active compounds read low 0.983 | S. cerevisiae deletion strains, locus YPL106C, strain sse1, active compounds read low 0.979 | S. cerevisiae deletion strains, locus YPL240C, strain hsp82, active compounds read low 0.989 | S. cerevisiae deletion strains, locus YPL241C, strain CIN2, active compounds read low 1 | S. cerevisiae deletion strains, locus YPL256C, strain CLN2, active compounds read low 0.946 | S. cerevisiae deletion strains, locus YPR119W, strain clb2, active compounds read low 0.993 | S. cerevisiae deletion strains, locus YPR141C, strain kar3, active compounds read low 0.968 | S. cerevisiae deletion strains, locus YPR163C, strain tif3, active compounds read low 0.991 | S. cerevisiae deletion strains, locus YPR167C, strain met16, active compounds read low 0.983 | S. cerevisiae deletion strains, strain wtn01, active compounds read low 0.974 | S. cerevisiae strains, strain wild type, active compounds read low 0.991
active: S. cerevisiae deletion strains, locus YOR231W, strain MKK1, active compounds read low 0.824
